From PubChem BioAssay (EPA / NIEHS)
Calls of active or inactive are those of the source. Rule for the calls: active = hit-call score of the fitted dose curve at least 0.9, where 1 is the maximum; inactive = score below 0.9.

Assays:
[1] = ATG_E_Box_CIS: Attagene CIS-FACTORIAL HepG2 Assay for human Enhancer Box (E-box) (AID 2282936); conditions: HepG2 E-box cis-reporter transcription, actives raise or lower the signal
Outline: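 Cells: HepG2 (human liver), transient MRTU transfection. Exposure 24 h. RNA → oligo(dT) RT → PCR → 6-FAM label → HpaI → CE. Activity fitted both directions relative to DMSO.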

[2] = ATG_M_61_CIS: Attagene CIS-FACTORIAL HepG2 Assay for M61 Transcription Factor (Internal Marker) (AID 2282937); conditions: HepG2 Attagene CIS-FACTORIAL M61 internal marker reporter; actives raise or lower the signal
Outline: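 Transfect HepG2 with MRTUs; dose 24 h; isolate RNA; reverse-transcribe with DNase I treatment; PCR-amplify, FAM-label and cut with HpaI for 2 h at 37 C; resolve by CE. Bidirectional fitting against DMSO.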

[3] = ATG_M_19_CIS: Attagene CIS-FACTORIAL HepG2 Assay for M19 Transcription Factor (Internal Marker) (AID 2282939); conditions: HepG2 Attagene CIS-FACTORIAL M19 internal marker reporter; actives raise or lower the signal
Outline: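 In this multiplexed cell assay, transiently transfected HepG2 reporter units report endogenous transcription-factor activity; after 24 hours of treatment, labelled reporter cDNA fragments are quantified by capillary electrophoresis and fitted bidirectionally against DMSO.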

[4] = ATG_ERE_CIS: Attagene CIS-FACTORIAL HepG2 Assay for Estrogen Response Element (ERE) (AID 2282940); conditions: HepG2 ERE cis-reporter, Attagene RNA transcript; actives raise or lower the signal
Outline: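 Measuring endogenous transcription factor output, the assay doses transfected HepG2 cells for 24 hours and quantifies reporter transcripts by fluorescent RT-PCR and capillary electrophoresis, with DMSO as baseline.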

[5] = biological target: Hepatocyte nuclear factor 3-beta (Homo sapiens) (UniProt Q9Y261); test: ATG_FoxA2_CIS: Attagene CIS-FACTORIAL HepG2 Assay for human Forkhead box A2 (FOXA2) (AID 2282942); conditions: HepG2 cis-reporter transcription factor activity, 24 h; actives raise or lower the signal
Sequence of Hepatocyte nuclear factor 3-beta (Homo sapiens) (Q9Y261 whole entry, looked up): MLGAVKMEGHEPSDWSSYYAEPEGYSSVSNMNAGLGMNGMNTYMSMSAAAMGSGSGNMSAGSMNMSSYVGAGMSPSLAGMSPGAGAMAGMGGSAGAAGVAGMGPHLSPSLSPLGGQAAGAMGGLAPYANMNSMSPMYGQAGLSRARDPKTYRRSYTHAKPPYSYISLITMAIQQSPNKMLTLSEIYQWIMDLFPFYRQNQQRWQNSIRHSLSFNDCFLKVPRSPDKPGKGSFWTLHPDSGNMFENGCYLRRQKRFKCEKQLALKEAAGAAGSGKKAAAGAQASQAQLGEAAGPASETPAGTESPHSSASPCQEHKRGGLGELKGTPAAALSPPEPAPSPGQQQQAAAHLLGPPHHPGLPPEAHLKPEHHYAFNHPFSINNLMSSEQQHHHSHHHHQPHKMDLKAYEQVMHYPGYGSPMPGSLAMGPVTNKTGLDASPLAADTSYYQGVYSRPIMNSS
Outline: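 24 h dosing of HepG2 bearing cis-reporter constructs; mRNA readout by RT-PCR/CE fluorescence; bidirectional fit, DMSO baseline.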

[6] = ATG_FoxO_CIS: Attagene CIS-FACTORIAL HepG2 Assay for human Forkhead box O (FoxO) (AID 2282943); conditions: HepG2 Attagene cis-reporter, FoxO element, mRNA; actives raise or lower the signal
Outline: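 Endogenous transcription factor activity read from multiplexed cis-promoter reporter transcripts in transiently transfected HepG2, 24 h after dosing. Reporter RNA measured via RT-PCR plus capillary electrophoresis of FAM-labeled products; gain or loss relative to DMSO.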

[7] = ATG_GATA_CIS: Attagene CIS-FACTORIAL HepG2 Assay for human GATA Binding Protein (AID 2282944); conditions: HepG2 GATA cis-element reporter, Attagene multiplex mRNA; actives raise or lower the signal
Outline: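 Measures endogenous transcription factor-driven reporter mRNA in HepG2 cells transiently carrying cis-regulated constructs. 24 h dosing; RNA via oligo(dT) reverse transcription, PCR, HpaI digestion, capillary electrophoresis; fitted relative to DMSO.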

[8] = ATG_GLI_CIS: Attagene CIS-FACTORIAL HepG2 Assay for human Zinc Finger Protein GLI1 (AID 2282945); conditions: HepG2, Attagene cis-factorial reporter mRNA, GLI element; actives raise or lower the signal
Outline: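 Bidirectional curve fits relative to DMSO, using reporter mRNA levels from RT-PCR plus capillary electrophoresis. Cells were HepG2 transiently carrying cis-regulated reporter constructs, harvested 24 h after dosing.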

[9] = ATG_ISRE_CIS: Attagene CIS-FACTORIAL HepG2 Assay for human Interferon Regulatory Factor 1 (IRF1) binding to an Interferon-Stimulated Response Element (ISRE) (AID 2282948); conditions: HepG2 ISRE cis-reporter (Attagene), mRNA transcription readout; actives raise or lower the signal
Outline: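 Transfected HepG2 (multiple reporter transcription units, cis elements) dosed 24 h. RNA → oligo(dT) RT → PCR → 6-FAM primer extension → HpaI → CE. DMSO = negative control/baseline.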

[10] = biological target: Hypoxia-inducible factor 1-alpha (Homo sapiens) (UniProt Q16665); test: ATG_HIF1a_CIS: Attagene CIS-FACTORIAL HepG2 Assay for human Hypoxia Inducible Factor 1 (HIF1A) (AID 2282951); conditions: HepG2 Attagene cis-factorial HIF1a reporter transcription; actives raise or lower the signal
Sequence of Hypoxia-inducible factor 1-alpha (Homo sapiens) (Q16665 whole entry, looked up): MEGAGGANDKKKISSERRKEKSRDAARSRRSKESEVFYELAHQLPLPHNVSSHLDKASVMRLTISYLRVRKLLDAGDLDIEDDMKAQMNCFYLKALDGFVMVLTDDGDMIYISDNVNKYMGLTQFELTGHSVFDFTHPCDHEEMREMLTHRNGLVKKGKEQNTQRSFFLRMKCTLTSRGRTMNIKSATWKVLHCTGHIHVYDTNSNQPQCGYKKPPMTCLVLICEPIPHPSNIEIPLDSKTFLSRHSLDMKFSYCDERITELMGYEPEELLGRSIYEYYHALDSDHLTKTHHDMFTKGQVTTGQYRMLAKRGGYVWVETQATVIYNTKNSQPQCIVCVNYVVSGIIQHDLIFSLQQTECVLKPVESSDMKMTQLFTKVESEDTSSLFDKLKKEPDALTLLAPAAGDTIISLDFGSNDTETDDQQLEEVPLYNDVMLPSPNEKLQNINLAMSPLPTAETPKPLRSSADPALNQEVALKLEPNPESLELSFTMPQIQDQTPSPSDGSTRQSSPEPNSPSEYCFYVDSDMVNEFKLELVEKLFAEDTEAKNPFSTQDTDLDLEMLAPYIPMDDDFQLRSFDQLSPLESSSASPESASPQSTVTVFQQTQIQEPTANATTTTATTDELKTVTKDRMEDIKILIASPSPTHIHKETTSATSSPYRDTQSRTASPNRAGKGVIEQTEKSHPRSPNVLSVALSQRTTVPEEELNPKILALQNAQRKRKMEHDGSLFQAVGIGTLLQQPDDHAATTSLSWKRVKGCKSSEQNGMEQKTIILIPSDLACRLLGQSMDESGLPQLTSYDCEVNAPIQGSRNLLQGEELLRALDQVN
Outline: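 After 24 h chemical exposure of reporter-transfected HepG2 cells, reporter cDNA was PCR-amplified, labelled by 6-FAM primer extension (2 min 95 C, 20 s 68 C, 10 min 72 C), HpaI-cut (2 h, 37 C) and analysed by CE.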

[11] = biological target: Hepatocyte nuclear factor 6 (Homo sapiens) (UniProt Q9UBC0); test: ATG_HNF6_CIS: Attagene CIS-FACTORIAL HepG2 Assay for human Hepatocyte Nuclear Factor 6 (HNF6) (AID 2282952); conditions: HepG2 Attagene cis-factorial HNF6 reporter transcription; actives raise or lower the signal
Sequence of Hepatocyte nuclear factor 6 (Homo sapiens) (Q9UBC0 whole entry, looked up): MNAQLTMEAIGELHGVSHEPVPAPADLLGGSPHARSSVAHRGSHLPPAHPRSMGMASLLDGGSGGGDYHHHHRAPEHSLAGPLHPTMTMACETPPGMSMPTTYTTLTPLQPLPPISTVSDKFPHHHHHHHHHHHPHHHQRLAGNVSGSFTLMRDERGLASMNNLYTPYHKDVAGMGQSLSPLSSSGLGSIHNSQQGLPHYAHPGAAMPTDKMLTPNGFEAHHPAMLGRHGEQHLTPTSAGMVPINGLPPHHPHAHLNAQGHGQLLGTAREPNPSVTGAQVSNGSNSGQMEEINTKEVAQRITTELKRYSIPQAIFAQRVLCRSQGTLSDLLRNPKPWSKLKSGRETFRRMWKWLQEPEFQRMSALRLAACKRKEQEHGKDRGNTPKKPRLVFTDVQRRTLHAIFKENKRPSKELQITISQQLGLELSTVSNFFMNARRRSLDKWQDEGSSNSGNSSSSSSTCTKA
Outline: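 Transiently transfected HepG2 cells expressing cis-regulated reporter transcription units were exposed to chemical for 24 h in a 24-well format. Reporter transcript abundance was determined by fluorescence capillary electrophoresis.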

[12] = biological target: Heat shock factor protein 1 (Homo sapiens) (UniProt Q00613); test: ATG_HSE_CIS: Attagene CIS-FACTORIAL HepG2 Assay for human Heat Shock Transcription Factor 1 (HSE) (AID 2282953); conditions: HepG2 HSE cis-reporter, Attagene RNA transcription; actives raise or lower the signal
Sequence of Heat shock factor protein 1 (Homo sapiens) (Q00613 whole entry, looked up): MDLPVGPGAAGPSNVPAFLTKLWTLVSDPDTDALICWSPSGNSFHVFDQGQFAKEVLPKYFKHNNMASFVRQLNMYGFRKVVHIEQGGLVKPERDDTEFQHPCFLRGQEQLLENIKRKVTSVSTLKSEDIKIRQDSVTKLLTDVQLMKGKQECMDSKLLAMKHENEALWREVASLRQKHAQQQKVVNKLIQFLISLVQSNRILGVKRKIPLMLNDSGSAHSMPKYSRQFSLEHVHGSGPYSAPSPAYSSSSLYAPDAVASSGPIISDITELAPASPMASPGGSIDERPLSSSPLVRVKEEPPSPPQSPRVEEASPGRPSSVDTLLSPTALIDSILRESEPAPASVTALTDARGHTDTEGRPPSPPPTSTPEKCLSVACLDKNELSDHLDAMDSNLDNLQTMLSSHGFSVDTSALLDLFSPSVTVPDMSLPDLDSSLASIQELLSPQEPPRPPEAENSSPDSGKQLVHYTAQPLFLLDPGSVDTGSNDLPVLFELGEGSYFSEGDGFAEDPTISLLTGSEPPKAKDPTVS
Outline: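 Using HepG2 with transfected cis-driven reporter constructs, compound effects on endogenous factor activity are scored as reporter mRNA change at 24 h. Detection: RT-PCR, HpaI digestion, capillary electrophoresis; bidirectional fitting to DMSO.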

[13] = ATG_MRE_CIS: Attagene CIS-FACTORIAL HepG2 Assay for human Metal Responsive Element (MRE) (AID 2282954); conditions: HepG2 MRE cis-reporter transcription, Attagene multiplex; actives raise or lower the signal
Outline: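 Transient MRTU transfection of HepG2 (FuGene 6); 24 h dosing; total RNA → oligo(dT) RT, PCR, 6-FAM primer extension, HpaI cut, CE. Bidirectional fit vs DMSO.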

[14] = ATG_PBREM_CIS: Attagene CIS-FACTORIAL HepG2 Assay for human Phenobarbital-responsive Enhancer Module (PBREM) (AID 2282955); conditions: HepG2 PBREM cis-reporter, Attagene multiplexed transcription; actives raise or lower the signal
Outline: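 Measures endogenous factor action on a phenobarbital-responsive enhancer module. HepG2 transiently carrying cis reporters, 24 h treatment, mRNA read-out by RT-PCR plus capillary electrophoresis.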

[15] = ATG_EGR_CIS: Attagene CIS-FACTORIAL HepG2 Assay for human Early Growth Response 1 (EGR1) (AID 2282938); conditions: HepG2 Attagene CIS-FACTORIAL EGR reporter mRNA; actives raise or lower the signal
Outline: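 After a 24 h treatment of transiently transfected HepG2 cells, total RNA was reverse-transcribed and reporter sequences PCR-amplified, labelled and run on capillary electrophoresis. Reporters sit under cis-regulatory promoters sensing endogenous factors.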

[16] = ATG_M_32_CIS: Attagene CIS-FACTORIAL HepG2 Assay for M32 Transcription Factor (Internal Marker) (AID 2282949); conditions: HepG2 Attagene cis-factorial M32 reporter, mRNA; actives raise or lower the signal;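 note: background control marker of the multiplexed CIS panel rather than a real target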
Outline: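 Fluorescent capillary electrophoresis peaks of HpaI-digested, FAM-labelled RT-PCR reporter products give the signal. Source: transiently transfected human liver HepG2 cells, 24 h after chemical dosing; bidirectional fitting against DMSO.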

[17] = ATG_M_06_CIS: Attagene CIS-FACTORIAL HepG2 Assay for M06 Transcription Factor (Internal Marker) (AID 2282950); conditions: HepG2 Attagene CIS-FACTORIAL M06 internal marker reporter; actives raise or lower the signal
Outline: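 One of many multiplexed endpoints: HepG2 reporter mRNA after 24 h dosing, detected by RT-PCR and capillary electrophoresis fluorescence; gain or loss of signal analysed against DMSO.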

[18] = ATG_Ets_CIS: Attagene CIS-FACTORIAL HepG2 Assay for human Erythroblast Transformation Specific (ETS) (AID 2282941); conditions: HepG2 ETS cis-reporter transcription, actives raise or lower the signal
Outline: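 Steps: transfect HepG2 with multiple reporter units; treat compound 24 h; isolate RNA, DNase-treat, reverse-transcribe; PCR-amplify, label with 6-FAM, digest with HpaI; separate by capillary electrophoresis. Activity fitted both directions versus DMSO.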

[19] = biological target: Bile acid receptor (Homo sapiens) (UniProt Q96RI1); test: ATG_IR1_CIS: Attagene CIS-FACTORIAL HepG2 Assay for human Nuclear Receptor Subfamily 1 Group H Member 4 (NR1H4), IR1 submotif (AID 2282946); conditions: IR1 reporter transcription, actives raise or lower the signal
Sequence of Bile acid receptor (Homo sapiens) (Q96RI1 whole entry, looked up, the tested form may be a part): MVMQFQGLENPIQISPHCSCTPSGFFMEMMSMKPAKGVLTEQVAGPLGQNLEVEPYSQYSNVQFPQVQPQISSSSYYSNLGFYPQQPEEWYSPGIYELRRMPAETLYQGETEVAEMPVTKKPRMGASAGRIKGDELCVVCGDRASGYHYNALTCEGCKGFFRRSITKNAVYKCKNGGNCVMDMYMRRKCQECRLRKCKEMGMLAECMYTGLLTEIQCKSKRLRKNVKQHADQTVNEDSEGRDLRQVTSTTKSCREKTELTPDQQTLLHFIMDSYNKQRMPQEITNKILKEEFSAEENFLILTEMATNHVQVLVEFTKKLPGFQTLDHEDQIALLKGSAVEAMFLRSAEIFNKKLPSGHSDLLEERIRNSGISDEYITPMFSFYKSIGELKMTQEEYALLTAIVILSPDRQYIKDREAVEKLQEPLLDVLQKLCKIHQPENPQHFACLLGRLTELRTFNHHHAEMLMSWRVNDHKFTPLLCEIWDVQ
Outline: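 Cells (human HepG2) carry transiently transfected cis-promoter reporter transcription units. Compounds are incubated 24 h, total RNA is reverse-transcribed and amplified, and labelled fragments are resolved by capillary electrophoresis. Curves use DMSO as baseline.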

[20] = ATG_GRE_CIS: Attagene CIS-FACTORIAL HepG2 Assay for human Glucocorticoid Response Elements (GRE) (AID 2282947); conditions: HepG2 GRE cis-reporter, Attagene multiplex mRNA; actives raise or lower the signal
Outline: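 Transient MRTU transfection of human HepG2 liver cells; cis-regulated reporters report endogenous factors. 24 h dosing → RNA isolation → RT-PCR → 6-FAM primer extension → HpaI cut → CE fragment analysis. Bidirectional fit, DMSO negative control.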

Measured: outcome

Cc1cc(C)c(C)c(O)c1
not listed: [15] | [16] | [17] | [18] | [19] | [20]
inactive: all other assays above

C=C(C)[C@H]1CC=C(C)CC1
not listed: [3] | [12] | [18] | [19] | [20]
inactive: all other assays above

C=C[C@](C)(O)CC[C@@H]1[C@@]2(C)CCCC(C)(C)[C@@H]2CC[C@@]1(C)O
not listed: [3] | [12] | [15]
inactive: all other assays above

CCC(C)(C)C1CCCCC1OC(C)=O (stereo not given)
not listed: [15] | [19] | [20]
inactive: all other assays above

CC(CC=O)CCCC(C)(C)O (stereo not given)
not listed: [14] | [15] | [17] | [18] | [19]
inactive: all other assays above

OC1OCCOC1O (stereo not given)
not listed: [12] | [15] | [18]
inactive: all other assays above

CCCCCc1ccc(Cl)cc1
not listed: [14] | [15]
inactive: all other assays above

O=S(=O)(O)c1cc(S(=O)(=O)O)c2ccc3c(S(=O)(=O)O)cc(S(=O)(=O)O)c4ccc1c2c43
not listed: [14] | [15] | [16]
inactive: all other assays above
